# Screens from PubChem BioAssay.
# Shown are actives, neighbours in structure and some others; about 19% of the full set was active somewhere.
# DT40 TDP1 CPT – DT40-hTDP1 cell growth loss with CPT. Potency, µM (series often up to 46.2 µM), actives largely listed as inhibitors. actives 12% (n = 420,000). AID 686979. chicken DT40 Tdp1-/-;hTDP1 cells + 20 nM CPT, ATP luminescence, 48 h; further: nearly all actives have a fitted effect of over 55% in size
#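 Chicken DT40 Tdp1-/- cells complemented with human TDP1, 400 cells/well, exposed to compounds plus 20 nM camptothecin for at least 48 h at 37 C; viability read as ATP content by CellTiter-Glo luminescence.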
# DT40 TDP1 no CPT – qHTS for Inhibitors of human tyrosyl-DNA phosphodiesterase 1 (TDP1): qHTS in cells in absence of CPT; Potency, µM (series often up to 46.2 µM), usual class: inhibitors; DT40 Tdp1-/- hTDP1 cells, no CPT, ATP luminescence, 48 h; actives 15% (n = 420,000); further: nearly all actives have a fitted effect of over 55% in size
#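 Chicken DT40 Tdp1-/- cells complemented with human TDP1, screened without camptothecin (DMSO vehicle only), 400 cells/well. Compounds pin-transferred, cells incubated at 37 °C for at least 48 hr. Growth read as ATP-dependent luminescence (CellTiter-Glo, 30 min at RT).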
# HT1080 IDH1KD tx – HT-1080 IDH1 knockdown cell toxicity (counter line); HT-1080 IDH1 knockdown viability, ATP luminescence, 48 h; Potency, µM (titrated, usually from 46.1 µM), actives largely listed as cytotoxic; actives 2% (n = 360,000); AID 686971
#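 IDH1KD HT-1080 cells, 750/well, RPMI + 5% FBS; compound pinned after 2 h settling; 48 h, 37 °C; CellTiter-Glo luminescence; % activity normalised to DMSO and no-cell wells; curves fitted, classed by r2 and efficacy.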
# ELG1 DNA repair – blocks ELG1-dependent DNA repair in HEK293T cells. HEK293T ELG1-luciferase reporter, luminescence, 16 h; DNA damage induced by 5-fluorouridine. Potency, µM (highest dose often 46.1 µM), hits mostly inhibitors. actives 2.3% (n = 330,000). AID 504467; further: nearly all actives have a fitted effect of over 55% in size
#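 Luminescence from the luciferase reporter, measured 30 min after ONE-Glo reagent at room temperature, was the read-out. Beforehand, 2,000 cells per well were exposed for 16 hr at 37 °C to 5-fluorouridine together with compound or vehicle.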
# HT1080NT lethal – kills 2HG-producing HT-1080-NT fibrosarcoma cells; HT-1080-NT fibrosarcoma viability, CellTiter-Glo ATP luminescence, 48 h; Potency, µM (series often up to 46.1 µM), actives largely listed as cytotoxic; actives 1.6% (n = 360,000); AID 686970;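 further: NT is the 2HG producing partner of a matched IDH1 knockdown line; nearly all actives have a fitted effect of over 55% in size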
#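 HT-1080-NT; 750 cells/well; 5% FBS RPMI; 48 h compound, 37 degrees C; CellTiter-Glo luminescence; curve fitting and curve-class assignment.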
# IL-1B inflam inh – inflammasome signaling inhibition, IL-1 beta readout | THP-1 LPS/ATP IL-1B secretion, AlphaLISA, 16 h; active compounds read low | activity change, % at 57.5 µM | actives 4.7% (n = 360,000); in the data active means activity change below about -50%; inconclusive means mostly about -30% to -49%
#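 THP-1 cells pretreated 1 hr with compounds (up to 57.5 uM final), then stimulated with LPS (250 ng/mL final) plus ATP (1.25 mM final); secreted IL-1B measured by AlphaLISA after 16 hr, decreased signal indicating inhibition.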
# A number is an active result; 0 = inactive; ? = inconclusive; - = no result shown; ! = not active in a repeat; [ ] = another dose, or the depositor's remark. Unless noted, the call rests on the fitted dose curve; in most records, active means well fitted curve in the direction sought with a large enough effect; inconclusive means small, poorly fitted or top-dose-only effect, or another doubt; inactive means no such curve, though single readings can be large; an effect the other way counts as inactive or inconclusive.
SMILES,DT40 TDP1 CPT,DT40 TDP1 no CPT,HT1080 IDH1KD tx,ELG1 DNA repair,HT1080NT lethal,IL-1B inflam inh
CC(=O)N1CC(C)Sc2ccc(S(=O)(=O)NCc3ccc(Cl)cc3)cc21 (centres undefined),?,?,0,0,0,0
CCOCCCn1c(SCC(=O)Nc2ccc(NC(C)=O)cc2)nc2ccccc2c1=O,0,0,0,0,0,0
CCCCC(=O)NC(c1ccco1)c1cc(Cl)c2cccnc2c1O (centres undefined),?,16.4µM,9.2µM,0,?,0
COc1cccc(Cn2c(=O)c(-c3ccc(Cl)cc3)nc3cnc(OC)nc32)c1,0,0,-,-,-,-
O=C(CCSc1ccc(Br)cc1)Nc1cccnc1,0,23µM,0,0,0,0
COc1cc(C(=O)OCC(=O)Nc2nnc(-c3ccccc3)o2)cc(OC)c1OC,0,0,0,0,0,0
CC(=O)c1cccc(-c2cnc3c(NC=O)cc(-c4ccc(C(=O)N5CCOCC5)cc4)cn23)c1,?,?,0,-,?,0
Cc1nnc(SCC(=O)Nc2nc3c(s2)CC(C)CC3)s1 (centres undefined),?,10µM,0,0,0,0
CC(C)CCSc1cc(NCCO)c([N+](=O)[O-])c2nonc12,?,?,18µM,?,?,0
Cc1cc(Nc2cccc(Cl)c2)c2ccccc2n1,21µM,23µM,0,?,0,?
CC1=N/C(=C\c2ccc([N+](=O)[O-])cc2)C(=O)N1c1ccc(Br)c(C)c1,12µM,5.8µM,0,0,0,0
CCCCN([C@H](CO)C(C)C)S(=O)(=O)c1ccccc1Br,?,20.6µM,0,0,0,0
COc1ccc(NC(=S)N(CCc2nc3cc(C)c(C)cc3[nH]2)Cc2cccnc2)cc1,0,0,?,16µM,?,0
CCCOc1ccccc1C1CC(=O)Nc2cc3c(cc21)OCCO3 (centres undefined),0.73µM,0.65µM,1.5µM,?,1.3µM,0
CCc1ccc2nc(SCC(=O)N(CC)CC)c(C#N)cc2c1,20.6µM,14.6µM,0,0,0,0
COc1ccc(-c2nc3cnc(N4CCNCC4)nc3n(Cc3cccc(OC)c3)c2=O)cc1,6.5µM,4.6µM,-,-,-,-
Oc1ccc(C=NN=Cc2ccco2)c(O)c1,0,0,0,-,0,0
COc1ccc(NC(=O)COC(=O)C2CC2)c(OC)c1,0,0,0,0,0,0
CC(C)c1ccc(OC(=O)c2cc(-c3ccccc3)on2)cc1,0,0,-,-,-,-
COC(=O)CCN(C(=O)c1ccc(Cl)c([N+](=O)[O-])c1)c1ccccn1,0,0,0,0,0,0
COC(=O)COc1ccc(S(=O)(=O)Nc2cc([N+](=O)[O-])ccc2C)cc1,0,0,0,0,0,0
O=C1/C(=C/c2ccncc2)Oc2cc(OS(=O)(=O)c3ccccc3)ccc21,?,11.6µM,?,?,?,0
Cc1cccc(OCCCC(=O)Nc2ccc(S(=O)(=O)Nc3nccs3)cc2)c1C,0,0,0,0,0,0
O=C(CNS(=O)(=O)c1ccc2ccccc2c1)OCc1csc(-c2ccccc2)n1,?,21µM,0,?,0,0
Cc1cc(N/N=C/c2ccc(F)cc2)nc(NCc2ccccc2)n1,8.2µM,11.6µM,16.4µM,0,18.4µM,-96.5
SMILES,DT40 TDP1 CPT,DT40 TDP1 no CPT,HT1080 IDH1KD tx,ELG1 DNA repair,HT1080NT lethal,IL-1B inflam inh
Cc1ccc(S(=O)(=O)N2[C@@H](Cc3ccccc3)CO[C@H]2CC(=O)c2cccc3ccccc23)cc1,?,?,0,-,0,0
CC(=O)c1ccc2c3c(cccc13)CC2,0,0,0,0,0,0
Cc1c(C(=O)N2CCN(c3ccccc3)CC2)oc2c(F)cccc12,?,?,0,0,0,0
Cc1ccc(NC(=O)CSc2nnc3nc(C)cc(C)n23)cc1,0,0,-,-,-,-
COc1ccc(N2C(=O)/C(=C/c3ccc([N+](=O)[O-])cc3)N=C2C)cc1,0,?,0,0,0,0
CSc1ccccc1C(=O)NCCOc1ccccc1C,?,?,0,0,0,0
OC(CN1CCN(c2ccccc2)CC1)c1c[nH]c2ccccc12 (centres undefined),?,?,0,0,0,0
O=C(c1ccccc1)c1ccc2nc(-c3ccc(NC(=O)c4ccccc4Br)cc3)[nH]c2c1,?,?,0,?,?,0
COC(=O)C1CCN(C(=O)c2oc3c(Cl)cc(C)cc3c2C)CC1,?,20.6µM,0,?,0,0
CCOC(=O)C1=CCN(S(=O)(=O)c2ccc(C)cc2)[C@H]1c1ccccc1Cl,?,?,?,-,0,0
COCCOc1ccc(C(F)(F)F)cc1NC(=O)COC(=O)c1cc([N+](=O)[O-])ccc1N1CCOCC1,14.6µM,23.1µM,0,?,0,0
CC1CCc2sc(C(=O)N(C)CC(=O)Nc3ccc(N4CCOCC4)cc3)cc2C1 (centres undefined),?,0,0,0,0,0
CC(=O)Nc1cc(-c2cccc(C)c2)cn2c(-c3ccc(S(C)(=O)=O)cc3)cnc12,15µM,12µM,0,-,0,-57
CCOC(=O)c1ccc(-c2cccc(-c3cc(=O)oc4cc(OC)cc(OC)c34)c2)cc1,?,?,0,0,0,0
Cc1ccc(C(=O)C2CCN(CC(=O)Nc3nc(C)cs3)CC2)cc1,21µM,16µM,0,?,0,0
Cc1ncc2c(c1CNC(=O)c1cncs1)CCN(C(=O)c1ccsc1)C2,0,0,-,-,-,-
CC(C)C(=O)N(Nc1nc2ccccc2s1)C(=O)C(C)C,0,0,0,0,0,0
CSC1(SC2=NCCN2)SC2(NCCN2)S1,10µM,13µM,?,-,0,?
COc1cccc(Cn2c(=O)c(-c3ccc(F)cc3)nc3cnc(N4CCNCC4)nc32)c1,13µM,23µM,-,-,-,-
C#CCNC(=O)C[C@@H]1C[C@@]2(C(=O)OC)CCCCC=C2N(CCC2=CCCCC2)C1=O,?,18µM,0,-,0,0
CN(C)c1ccc(/C=N/NC(=O)c2ccco2)cc1,0,0,0,?,0,0
Cc1cccc(CNc2ncnc3ccc(-c4cccnc4)cc23)c1,12µM,18µM,-,0,-,-
Cc1cc(C)nc(NC2=NCC(=O)N2c2cc(Cl)cc(Cl)c2)n1,0,0,0,0,0,0
O=C(Oc1oc(-c2ccco2)nc1C=Nc1ccccc1)c1ccco1,3.7µM,4.6µM,0,?,0,?
